From the supplement of paper PMC12350171 come the findings set out here.

Structures can show the parent of a compound that is named as a salt. Unmarked numbers belong to inactive results.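 The calls were made as follows: active = AUC significantly below DMSO controls by Student t-fit with adjusted P under 0.01; inactive = not significantly reduced.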

In the assay the test system is Haemophilus parainfluenzae. Description: growth AUC normalised to DMSO control (fraction of control); higher = less growth inhibition, active = hit call of the paper. The following applies: 20 µM. In outline: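 Pathogens were passaged twice under anaerobic conditions, then inoculated into pre-reduced mGAM plates at a starting OD578 of 0.01, with compound at 20 μM and 1% DMSO, and sealed with breathable membranes. For Haemophilus parainfluenzae, the medium was supplemented with hemin and NAD. OD578 was read every hour for 24 h in three biological replicates. Growth-curve AUC was calculated by the trapezoidal rule up to the exponential-to-stationary transition and normalised to DMSO controls on the same plate.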
As for `CC(Oc1ccccc1)C(=O)N[C@@H]1C(=O)N2[C@@H]1SC(C)(C)[C@@H]2C(=O)O` (stereo partly specified) [Phenethicillin potassium salt], the “growth AUC normalised to DMSO control” value is 0.59 (active). With `CCOC(=O)[N-]c1c[n+](N2CCOCC2)no1` [Molsidomine], the “growth AUC normalised to DMSO control” value was 1.03.

Consider `C/C(=C(\CCOP(=O)(O)O)SC(=O)c1ccccc1)N(C=O)Cc1cnc(C)nc1N` [Benfotiamine], for which the “growth AUC normalised to DMSO control” value is 0.999. The same measure for `CC(C)(CO)[C@@H](O)C(=O)NCCCO` [(D)-Panthenol]: 0.991. With `CCCOc1cc(N)ccc1C(=O)OCCN(CC)CC` [Propoxycaine hydrochloride], the “growth AUC normalised to DMSO control” value is 1.04.

On to `COc1ccc(CC2c3cc(OC)c(OC)cc3CC[N+]2(C)CCC(=O)OCCCCCOC(=O)CC[N+]2(C)CCc3cc(OC)c(OC)cc3C2Cc2ccc(OC)c(OC)c2)cc1OC` (stereo unspecified) [Atracurium besylate], for which the “growth AUC normalised to DMSO control” value is 1.06. For the compound `NCCCCCC(=O)O` [Aminocaproic acid], the “growth AUC normalised to DMSO control” value is 1.1. The same measure for `C=CC1=C(C(=O)O)N2C(=O)[C@@H](NC(=O)/C(=N\O)c3csc(N)n3)[C@H]2SC1` [Cefdinir]: 0.176 (active). The result for `CC(=O)OCC(=O)[C@@]12OC(C)(C)O[C@@H]1C[C@H]1[C@@H]3C[C@H](F)C4=CC(=O)C=C[C@]4(C)[C@@]3(F)[C@@H](O)C[C@@]12C` [Fluocinonide] reads 0.999; that for `Cc1ncc(C[n+]2csc(CCO)c2C)c(N)n1` [Thiamine hydrochloride], 0.964; that for `CC(C)C(=O)c1c(C(C)C)nn2ccccc12` [Ibudilast], 0.811.
